From PubChem BioAssay (EPA / NIEHS)
Calls of active or inactive are those of the source. The calls were made as follows: active = hit-call score of the fitted dose curve at least 0.9, where 1 is the maximum; inactive = score below 0.9.

Test: ATG_Oct_MLP_CIS: Attagene CIS-FACTORIAL HepG2 Assay for human Octamer-Binding Transcription Factor (Oct) (AID 2282993)
Settings: HepG2 Attagene cis-factorial Oct reporter, mRNA; actives raise or lower the signal
Experimental: ATG_CIS is a cell-based, multiplexed-readout assay that uses HepG2, a human liver cell line, with measurements taken at 24 hours after chemical dosing in a 24-well plate.ATG_Oct_MLP_CIS is one of 52 assay component(s) measured or calculated from the ATG_CIS assay. It is designed to make measurements of mRNA induction, a form of inducible reporter, as detected with fluorescence intensity signals by Reverse transcription polymerase chain reaction (RT-PCR) and Capillary electrophoresis technology.Data from the assay component ATG_Oct_MLP_CIS was analyzed into 1 assay endpoint. This assay endpoint, ATG_Oct_MLP_CIS, was analyzed with bidirectional fitting relative to DMSO as the negative control and baseline of activity. Using a type of inducible reporter, measures of mRNA for gain or loss-of-signal activity can be used to understand the reporter gene at the transcription factor-level as they relate to the gene POU2F1. Furthermore, this assay endpoint can be referred to as a primary readout, because this assay has produced multiple assay endpoints where this one serves a reporter gene function. To generalize the intended target to other relatable targets, this assay endpoint is annotated to the dna binding intended target family, where the subfamily is POU domain protein.
Human liver HepG2 cells are transiently transfected with multiple reporter transcription units (MRTUs) in 6-well plates using FuGene 6 reagent (Roche; 3 ml FuGene/1 mg DNA). The MRTU constructs are regulated by a cis-regulating element (promoter). […] A major difference between the CIS and TRANS system is that in CIS activities of endogenous TFs are measured, whereas the TRANS assay evaluates changes in activities of exogenous, chimeric NR-Gal4 proteins. […] At the end of 24 hour incubation, total RNA was isolated using TriZol reagent (Invitrogen). The isolated RNA is then reverse-transcribed using oligo(dT) primer and Mo-MLV reverse transcriptase (Invitrogen) with DNAse I (Ambion) treatment for 30 min. The one-tenth of the produced cDNA was amplified by PCR using Taq DNA polymerase (Invitrogen) and two reporter sequence-specific primers. The PCR products were fluorescently labeled by primer extension with 6-arboxyfluorescein (6-FAM) 5'-labeled reporter sequence-specific primer (2 min at 95 C, 20 s at 68 C and 10 min at 72 C) and these products were digested with 5U of HpaI (New England Biolabs) for 2h at 37 C. The fragments were purified using Qiaquick PCR columns (Qiagen), analyzed on an ABI 3130xL genetic analyzer (Applied Biosystems) with peak positions identified by using a set of X-rhodamine (ROX)-labeled MapMarker1000 molecular weight standards (BioVentures). The raw capillary electrophoresis data was processed using Attagraph software (Attagene).

SMILES	outcome	AC50
FC(F)(F)C(F)(F)C(F)(F)C(F)(F)C(F)(F)C(F)(F)CC1CO1 (stereo not given)	inactive	–
Cc1ccc(S(=O)(=O)OCC(F)(F)C(F)(F)C(F)(F)C(F)(F)C(F)(F)C(F)F)cc1	inactive	–
FC1CC(F)(F)C(F)(F)C1(F)F (stereo not given)	inactive	–
CC(C)OC(=O)c1ccccc1C(=O)OC(C)C	inactive	–
FC(F)(F)C(F)(F)C(F)(F)C(F)(F)C(F)(F)C(F)(F)CCS	inactive	–
CC(C)=CCCC(C)CCOC(=O)C(C)C (stereo not given)	inactive	–
[Co]	inactive	–
C=CC/C=C/C/C=C/C/C=C/C	inactive	–
O=C(O)C(F)(F)C(F)(F)C(F)F	inactive	–
O=C(C=Cc1ccccc1)OCC=Cc1ccccc1	inactive	–
CC/C=C\CCOC(C)=O	inactive	–
OCC(F)(F)C(F)(F)C(F)(F)C(F)(F)C(F)(F)C(F)(F)F	inactive	–
CCN(Cc1cccc(S(=O)(=O)O)c1)c1ccc(C(=C2C=CC(=[N+](CC)Cc3cccc(S(=O)(=O)O)c3)C=C2)c2ccc(O)cc2S(=O)(=O)[O-])cc1	inactive	–
FC(F)(I)C(F)(F)C(F)(F)C(F)(F)I	inactive	–
OC[C@@H](O)[C@@H](O)[C@H](O)[C@@H](O)CO	inactive	–
C(=C(c1ccccc1)c1ccccc1)c1ccccc1	inactive	–
c1ccc(-c2ccccc2-c2ccccc2)cc1	inactive	–
O=C(O)C(F)(F)C(F)(F)C(F)(F)C(F)(F)C(F)(F)C(F)(F)C(F)(F)C(F)(F)C(F)(F)C(F)(F)C(F)(F)C(F)(F)F	inactive	–
Oc1ccc(Nc2ccccc2)cc1	inactive	–
CS(C)(=O)=O	inactive	–

SMILES	outcome	AC50
C=C(C)C(=O)OCCC(F)(F)C(F)(F)C(F)(F)C(F)(F)C(F)(C(F)(F)F)C(F)(F)F	inactive	–
O=C(O)C(F)(F)C(F)(F)OC(F)(F)F	inactive	–
CCCCNc1ccccc1	inactive	–
O=S(=O)(OCC(F)F)C(F)(F)F	inactive	–
FC(F)(F)C(F)(F)C(F)(F)C(F)(F)C(F)(F)C(F)(F)C(F)(F)C(F)(F)F	inactive	–
FC(F)(F)C(F)(F)CNCC(F)(F)C(F)(F)F	inactive	–
CCCCCC=O	inactive	–
CCCCCCCCC(F)(F)C(F)(F)C(F)(F)C(F)(F)C(F)(F)C(F)(F)F	–	89.3 µM (active)
CC(Cc1ccc(O)c(O)c1)C(C)Cc1ccc(O)c(O)c1 (stereo not given)	–	20.6 µM (active)
CCCCCCOC(=O)c1ccccc1	inactive	–
C=CC(=O)OCC(F)(F)C(F)(F)C(F)(F)C(F)(F)COC(=O)C=C	–	21.5 µM (active)
FC(F)(F)C(F)(F)C(F)(F)N(C(F)(F)C(F)(F)C(F)(F)F)C(F)(F)C(F)(F)C(F)(F)F	inactive	–
O[Si](c1ccccc1)(c1ccccc1)c1ccccc1	inactive	–
N=C(N)C(F)(F)C(F)(F)C(F)(F)C(F)(F)C(F)(F)C(F)(F)C(F)(F)F	inactive	–
c1ccc(B(c2ccccc2)c2ccccc2)cc1	–	43.3 µM (active)
Cc1cc(C)cc(O)c1	inactive	–
CCCCC(CC)COP(=O)(O)OCC(CC)CCCC (stereo not given)	inactive	–
CC(C)(C)C(=O)CC(=O)C(F)(F)C(F)(F)C(F)(F)F	inactive	–
FC(F)(F)C(F)(F)C(F)(F)C(F)(F)C(F)(F)C(F)(F)C(F)(F)Br	inactive	–
CCCCCCS	inactive	–
